Only some compounds are listed: those with a hit (about 19% of all), similar ones and a draw of the others.
HT1080-NT tox: kills 2HG-producing HT-1080-NT fibrosarcoma cells; HT-1080-NT fibrosarcoma viability, CellTiter-Glo ATP luminescence, 48 h; Potency, µM (titrated, usually from 46.1 µM), most hits filed as cytotoxic; 360,000 tested, 1.6% active; AID 686970;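 also: NT is the 2HG producing partner of a matched IDH1 knockdown line; nearly all actives have a fitted effect of over 55% in size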
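750 cells/well, RPMI + 5% FBS; 2 h settle, compound pin-transfer, 48 h at 37 degrees C. CellTiter-Glo 10 min RT, luminescence. Normalized to DMSO and media-only wells.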
TDP1 cell noCPT: qHTS for Inhibitors of human tyrosyl-DNA phosphodiesterase 1 (TDP1): qHTS in cells in absence of CPT. DT40 Tdp1-/- hTDP1 cells, no CPT, ATP luminescence, 48 h. Potency, µM (titrated, usually from 46.2 µM), actives largely listed as inhibitors. 420,000 tested, 15% active. AID 686978, 2013; also: nearly all actives have a fitted effect of over 55% in size
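A cellular qHTS used chicken DT40 cells lacking endogenous Tdp1 but carrying stably transfected human TDP1. Compounds were applied without camptothecin, and cell growth kinetics were judged by ATP-dependent luminescence after ≥48 hr.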
HT1080 IDH1KD tx: kills HT-1080 cells with IDH1 knockdown; HT-1080 IDH1 knockdown viability, ATP luminescence, 48 h; Potency, µM (highest dose often 46.1 µM), hits mostly cytotoxic; 360,000 tested, 2% active; AID 686971
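CellTiter-Glo luminescence after 48 h compound exposure at 37 degrees C of IDH1-knockdown HT-1080 cells in 5% FBS RPMI. %Activity scaled between DMSO wells and cell-free media wells, with curves fitted and assigned curve classes.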
TDP1 cell CPT: DT40-hTDP1 cell growth loss with CPT. chicken DT40 Tdp1-/-;hTDP1 cells + 20 nM CPT, ATP luminescence, 48 h. Potency, µM (titrated, usually from 46.2 µM), usual class: inhibitors. 420,000 tested, 12% active; also: nearly all actives have a fitted effect of over 55% in size
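Chicken DT40 Tdp1-/- cells complemented with human TDP1, 400 cells/well, exposed to compounds plus 20 nM camptothecin for at least 48 h at 37 C; viability read as ATP content by CellTiter-Glo luminescence.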
IL-1B inflam inh: inflammasome signaling inhibition, IL-1 beta readout; activity change, % at 57.5 µM; THP-1 LPS/ATP IL-1B secretion, AlphaLISA, 16 h; stronger effect = lower value; 360,000 tested, 4.7% active; in the data active = activity change below about -50%; inconclusive = mostly about -30% to -49%
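Secreted IL-1B measured by AlphaLISA bead assay after 16 h compound exposure of THP-1 cells; compounds (final up to 57.5 uM) added 1 h before LPS (250 ng/mL) and ATP (1.25 mM) stimulation; lower signal means less secretion.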
A number is an active result; - = inactive; ? = inconclusive; . = no result shown. Unless noted, calls follow the shape of the dose curve; as a rule, active = well fitted curve in the direction sought with a large enough effect; inconclusive = small, poorly fitted or top-dose-only effect, or another doubt; inactive = no such curve, though single readings can be large; an effect the other way counts as inactive or inconclusive.

SMILES	HT1080-NT tox	TDP1 cell noCPT	HT1080 IDH1KD tx	TDP1 cell CPT	IL-1B inflam inh
O=C(C[C@H]1C/C=C\C[C@H](NC(=O)OCC2c3ccccc3-c3ccccc32)C(=O)OC[C@H]2CCCN2C1=O)NCCO	-	16µM	-	12µM	-
Fc1ccc(CSc2nc3ccccc3[nH]2)cc1	-	?	?	?	-63
S=C(Nc1ccccc1)N1CCC(Cc2ccccc2)CC1	?	3.7µM	?	4.1µM	-69
O=S1(=O)CCO[C@H]2Cc3ccccc3[C@H]2N1Cc1cccc(Cl)c1	-	18µM	-	?	-
COc1cc([N+](=O)[O-])ccc1NC(=O)CN(C)C	-	-	-	-	-
COc1ccccc1/C=C/C=c1\sc2nc(=O)c(Cc3ccccc3)nn2c1=O	-	-	-	-	-
CCOc1cc(N2CCOCC2)c(OCC)cc1NC(=O)c1ccco1	-	12µM	-	-	-
CNC(=O)NC(=O)C(C)OC(=O)c1oc2ccccc2c1CSc1ccc(Cl)cc1 (stereo unspecified)	-	21µM	-	?	-
O=C(CCCn1c(=S)[nH]c2cc3c(cc2c1=O)OCO3)N1CCN(c2ncccn2)CC1	-	?	-	?	-
COc1ccc(C(C)NC(=O)C2CCN(CCOc3ccc(Cl)cc3Cl)CC2)cc1OC (stereo unspecified)	23.1µM	23.1µM	?	23.1µM	-
CN(c1ccccc1)S(=O)(=O)c1cccc(C(=O)Nc2ccc3c(c2)CCC3)c1	-	2.59µM	-	5.17µM	-
Cc1c(C(=O)Nc2ccc(Oc3ccccc3)cc2)sc2nc3n(c(=O)c12)CCC3	-	18.4µM	-	?	-
Cn1c(=O)c2cc(C(=O)NCCCN3CCN(c4ccc(F)cc4)CC3)sc2c2ccccc21	.	2.91µM	.	?	.
CCOC(=O)COn1c(=O)c(-c2ccco2)[n+]([O-])c2ccccc21	-	-	-	-	-69
COc1ccc(CNC(=O)C(=O)NCC(c2cccnc2)N2CCN(c3ccccc3F)CC2)cc1 (stereo unspecified)	.	18.4µM	.	11.6µM	.
COC(=O)Cc1ccc(NC(=S)N2CCN(c3ccc(F)cc3)CC2)cc1	-	5.17µM	-	11.6µM	-
CC(=O)c1cc(-c2ccccc2)n(CC(=O)NC2CCCC2)c1C	-	-	-	-	-
CCOc1cc(-c2ccccc2)nc2c1CN(S(=O)(=O)c1ccc(C)cc1)C(c1cccc(Cl)c1)C2 (stereo unspecified)	?	9.2µM	-	?	-
CC(C)Oc1cccc(-c2cc(C(=O)NC(=S)N(C)c3ccccc3C(=O)O)c3ccccc3n2)c1	-	-	-	-	-
COCC(=O)N1CCC(Oc2ccc(C(=O)N3CCCCCCC3)cc2)CC1	-	13µM	-	?	-
CCN(C(=O)COC(=O)/C(C#N)=C/c1ccc(OC)cc1)C1CCS(=O)(=O)C1 (stereo unspecified)	-	-	-	-	-
COc1ccccc1CNC(=O)CSC1=Nc2ccccc2N=C(c2ccc(F)cc2)C1	.	?	.	26µM	.
O=C(O)c1ccc(-n2cc(-c3cc4ccccc4oc3=O)[nH]c2=S)cc1	-	-	-	-	-
Cc1ccc(S(=O)(=O)Nc2ccc(C(=O)Nc3ccncc3)cc2)cc1	-	?	-	15µM	-
COc1ccc(-c2onc(C)c2C)cc1S(=O)(=O)N1CCc2ccccc21	.	?	.	16µM	.
O=C1CSC(=S)N1Cc1cccs1	-	18.4µM	-	?	-
Cc1c(C(=O)N2CCc3ccccc3C2)oc2ccc(S(=O)(=O)N3CCCCCC3)cc12	-	18.4µM	-	23.1µM	-
Cc1ccc(CSc2nncn3c2cc2sccc23)cc1	.	-	.	-	.
CCN1CCN(S(=O)(=O)c2ccc(Cl)c(C(=O)NCc3nc4ccccc4[nH]3)c2)CC1	-	?	-	?	-
OC1CCCCC1	-	-	-	-	-

Assay outcomes as filed in PubChem.
